{"source": "PubChem BioAssay AID1210", "about": "(NMMLSC, 2008)", "data": [{"target": "Estrogen receptor beta (Homo sapiens) (UniProt Q92731)", "sequence (Q92731 whole entry, looked up)": "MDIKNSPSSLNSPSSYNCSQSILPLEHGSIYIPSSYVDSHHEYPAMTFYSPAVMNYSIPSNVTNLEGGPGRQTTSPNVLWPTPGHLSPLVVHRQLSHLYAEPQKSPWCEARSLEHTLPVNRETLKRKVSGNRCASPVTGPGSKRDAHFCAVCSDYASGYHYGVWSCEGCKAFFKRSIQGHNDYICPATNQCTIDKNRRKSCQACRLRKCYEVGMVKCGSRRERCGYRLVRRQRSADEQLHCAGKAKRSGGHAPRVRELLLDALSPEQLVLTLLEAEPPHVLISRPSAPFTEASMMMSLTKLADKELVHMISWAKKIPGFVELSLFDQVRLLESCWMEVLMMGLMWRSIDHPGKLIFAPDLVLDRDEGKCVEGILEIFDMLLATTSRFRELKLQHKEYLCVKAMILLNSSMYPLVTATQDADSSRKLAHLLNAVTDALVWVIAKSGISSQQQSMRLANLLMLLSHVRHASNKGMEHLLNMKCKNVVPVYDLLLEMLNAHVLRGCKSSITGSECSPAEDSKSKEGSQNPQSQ", "assay": "displacement of fluorescent estrogen from ERbeta – cell-based, Cos7 ERbeta-GFP, flow cytometry, primary screen (AID 1210);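 also: 0% = DMSO vehicle wells and 100% = complete loss of labeled estradiol signal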", "conditions": "fluorescent estrogen binding, ligand binding inhibition, at 0.1 µM, stronger effect = higher value", "units": {"inhibition": "%"}, "values": [{"smiles": "O=C(O)c1cccc2c1NC(c1cccc([N+](=O)[O-])c1)C1CC(Sc3ccccc3[N+](=O)[O-])C(Cl)C21", "note": "(centres undefined)", "inhibition": 11}, {"smiles": "COc1ccc(Cn2c(N)c(C(=O)NCc3ccco3)c3nc4ccccc4nc32)cc1", "inhibition": 13}, {"smiles": "NC(=O)c1ccc(N=Nc2c(O)[nH]c(=O)[nH]c2=O)cc1", "inhibition": 17}, {"smiles": "O=C(O)c1ccc2c(c1)C1C(Cl)C(Sc3ccccc3[N+](=O)[O-])CC1C(c1cccc([N+](=O)[O-])c1)N2", "note": "(centres undefined)", "inhibition": 6}, {"smiles": "CCOc1ccccc1N1C(=O)NC(=O)C(CCc2ccncc2)(CCc2ccncc2)C1=O", "inhibition": 35}, {"smiles": "CC(=O)c1ccc2c(c1)C1C(Cl)C(Sc3ccccc3[N+](=O)[O-])CC1C(c1ccccc1[N+](=O)[O-])N2", "note": "(centres undefined)", "inhibition": 6}, {"smiles": "Cc1ccc(S(=O)(=O)Cc2ccc(C(=O)N3CCC4(CC3)OCCO4)o2)cc1", "inhibition": 7}, {"smiles": "CC(=O)c1ccc2c(c1)C1C(Cl)C(Sc3ccccc3[N+](=O)[O-])CC1C(c1ccccc1)N2", "note": "(centres undefined)", "inhibition": 22}, {"smiles": "C[C@H]1CCC[C@@H](O)CCC/C=C/c2cc(O)cc(O)c2C(=O)O1", "inhibition": 62}]}]}
